Inconclusive results are not listed. Calls of active or inactive are those of the source.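 How the source made its calls, unless noted: active means viability increase at or above a cutoff of the median across tested compounds plus 3 SD (cut at about 8.5% in these data, passing the limit was not always enough); inconclusive means some gains above the cutoff, reason not given; inactive means the rest.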
Key:
[1] = Her2 expression decrease, cell viability multiplex – SKBR3 breast tumor cells, AlphaScreen, ATP viability, primary screen (AID 461;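 active means Her2 level under about 52% in both replicate screens, with viability over 70% of control, limit read from the data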;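 on Her2 level: lower value means less Her2 protein in the cells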;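 on viability: percent of carrier control wells set as 100% viability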); settings: SKBR3 Her2 protein level, 18-24 h, measured here: SKBR3 viability, ATP luminescence, at 10 µM
[2] = target: Receptor tyrosine-protein kinase erbB-2 (Homo sapiens) (UniProt P04626); assay: as above; settings: 18-24 h, at 10 µM, stronger effect = lower value
Sequence of Receptor tyrosine-protein kinase erbB-2 (Homo sapiens) (P04626 whole entry, looked up): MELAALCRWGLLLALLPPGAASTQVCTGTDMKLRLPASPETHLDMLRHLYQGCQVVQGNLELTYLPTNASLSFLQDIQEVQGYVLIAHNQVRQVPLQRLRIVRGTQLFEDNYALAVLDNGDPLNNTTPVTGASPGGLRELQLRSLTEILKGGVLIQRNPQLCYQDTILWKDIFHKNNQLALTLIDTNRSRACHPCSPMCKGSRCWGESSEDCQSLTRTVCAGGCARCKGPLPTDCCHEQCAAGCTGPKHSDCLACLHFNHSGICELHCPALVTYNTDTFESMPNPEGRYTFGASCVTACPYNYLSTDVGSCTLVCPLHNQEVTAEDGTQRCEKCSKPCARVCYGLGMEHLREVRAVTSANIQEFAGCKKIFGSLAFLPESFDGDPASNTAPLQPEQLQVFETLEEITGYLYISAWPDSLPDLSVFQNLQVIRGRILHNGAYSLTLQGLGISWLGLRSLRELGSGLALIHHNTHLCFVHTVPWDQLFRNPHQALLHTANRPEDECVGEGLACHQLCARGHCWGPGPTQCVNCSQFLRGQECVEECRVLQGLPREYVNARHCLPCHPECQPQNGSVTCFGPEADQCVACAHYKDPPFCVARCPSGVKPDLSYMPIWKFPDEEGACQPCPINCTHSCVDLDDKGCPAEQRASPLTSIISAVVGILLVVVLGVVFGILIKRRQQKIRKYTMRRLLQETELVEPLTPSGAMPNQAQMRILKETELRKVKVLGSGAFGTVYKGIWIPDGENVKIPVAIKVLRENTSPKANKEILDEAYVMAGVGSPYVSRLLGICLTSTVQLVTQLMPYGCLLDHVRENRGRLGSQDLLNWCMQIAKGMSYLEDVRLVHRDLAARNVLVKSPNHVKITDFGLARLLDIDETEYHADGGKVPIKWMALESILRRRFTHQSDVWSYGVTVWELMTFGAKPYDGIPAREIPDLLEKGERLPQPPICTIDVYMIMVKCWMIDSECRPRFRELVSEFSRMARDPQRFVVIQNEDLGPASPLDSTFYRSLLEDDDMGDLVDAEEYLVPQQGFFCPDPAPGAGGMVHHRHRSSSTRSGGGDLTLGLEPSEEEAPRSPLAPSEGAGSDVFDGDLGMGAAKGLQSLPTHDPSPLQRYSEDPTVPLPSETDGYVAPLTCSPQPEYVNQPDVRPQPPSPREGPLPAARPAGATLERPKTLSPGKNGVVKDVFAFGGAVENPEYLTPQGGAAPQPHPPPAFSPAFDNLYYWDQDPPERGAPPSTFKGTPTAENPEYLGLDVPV

[3] = reduced viability of SK-BR-3 breast cancer cells – cell-based, 24 h, human, pilot screen (AID 572;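 active means viability at or below 10% of carrier control in both of two separate runs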;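 further: compound exposure lasted between 18 and 24 h rather than exactly 24 h; 100% = carrier-treated control wells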); settings: SK-BR-3 viability, CellTiter-Glo luminescence, at 10 µM, stronger effect = lower value
[4] = HUVEC growth inhibition – cell-based, human, primary screen (AID 575;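 active means viability at or below 30% in both replicate assays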;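 further: 100% = median of untreated cell wells with 0.1% DMSO on each plate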); settings: HUVEC proliferation, CellTiter-Glo luminescence, 72 h; at 10 µM; stronger effect = lower value
[5] = H69AR cell proliferation blockers – human, duplicate replicates, primary screen (AID 580;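 active means viability at or under a set limit in both replicates, limit being median viability minus 3 SD, cut at about 48% in these data, passing the limit was not always enough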;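 further: 100% = mean luminescence of untreated wells and 0% = no signal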); settings: H69AR lung tumor cells viability, ATP luminescence, 72 h; at 10 µM; stronger effect = lower value
[6] = MRP1 drug-resistance reversers in H69AR cells – cell-based, doxorubicin co-treatment, pilot screen (AID 601;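 active means viability loss from added drug above about 55%, and viability with drug at most 40%, in both replicates, limit read from the data, passing the limit was not always enough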); settings: CellTiter-Glo, 72 h, at 10 µM; for differential viability (reversal): stronger effect = higher value
[7] = yeast transport mutant growth inhibition pilot in 384-well plates, post-Golgi transport modulator project (AID 636; in the data active means inhibition above about 31%); settings: absorbance 615 nm, about 18 h, stronger effect = higher value
[8] = growth suppression of yeast trafficking mutant, preliminary HTS, modulators of trafficking downstream of Golgi apparatus project, 1536-format plate, OD 615 nm (AID 637; in the data active means inhibition above about 30%); settings: yeast transport mutant growth, absorbance 615 nm, 18 h; stronger effect = higher value
[9] = S. cerevisiae growth inhibition in permissive medium (OD615), pilot counter-assay for S. cerevisiae lifespan shortening project, permissive growth control (AID 705;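 active means growth inhibition above 25% in both replicates, a cutoff set 3 SD above the mean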); settings: OD615, 24 h, at 10 µM, stronger effect = higher value
[10] = S. cerevisiae growth inhibition in restrictive medium, OD615, pilot screen, restrictive growth control, yeast lifespan reduction project (AID 706;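 active means growth inhibition above a set limit, 3 SD over mean compound inhibition, in both replicates, cut at about 43% in these data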;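 further: modified DeaD lifespan yeast strain shifted to restrictive glucose medium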); settings: OD615, 48 h, at 10 µM, stronger effect = higher value
[11] = doxorubicin toxicity protection in MRP-1 cells – H69AR cells, CellTiter-Glo, duplicate, MRP-1 activator project, pilot screen (AID 807); settings: H69AR viability with doxorubicin, CellTiter-Glo luminescence; at 10 µM; stronger effect = higher value;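 further: compound pretreatment 18-22 h then 72 h combined with doxorubicin; 0% = doxorubicin alone and 100% = vehicle without doxorubicin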
[12] = viability of HCT116 without oncogenic beta-catenin – human colon tumor cells, pilot screen (AID 823;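 active means cell viability at or below a set limit in both duplicate runs, the limit being the all-compound median minus 4 SD, cut at about 23% in these data, passing the limit was not always enough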;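 further: 0% = wells killed by 20 µM Hyamine and 100% = untreated DMSO cell wells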); settings: HCT116 beta-catenin knockout viability, CellTiter-Glo, 60 h; at 10 µM; stronger effect = lower value
[13] = viability of PTEN-null HCT116 cells – cell-based, HCT116 clonal line, CellTiter-Glo, pilot screen (AID 824;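 active means viability at or below 27.92% in each of two runs, the all-compound median minus 4 SD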;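 further: 0% = 20 µM Hyamine control and 100% = vehicle cell control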); settings: HCT116 PTEN-deleted viability, 60 h, at 10 µM, stronger effect = lower value
[14] = RAM pathway blockade in budding yeast – dse1pr::URA3 reporter, 5-FOA selection, pilot screen (AID 869;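 active means inhibition over a set limit, the all-compound mean plus 3 SD, in both replicate runs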;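 further: 0% = DMSO wells with no growth and 100% = 10 µM 1-NA-PP1 with full growth; RAM network block rescues cells from 5-FOA so hits raise OD615 growth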); settings: S. cerevisiae dse1pr::URA3 5-FOA growth, OD615, 2 d; at 10 µM; stronger effect = higher value; strain carries analog-sensitive mutant Cbk1 kinase
[15] = RAM signaling pathway blockade in yeast – S. cerevisiae, Pdr1DBD-CYC8 efflux-inhibited sensitized strain, primary screen (AID 1298;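 active means RAM network inhibition above 8.4% in each of two replicates, 3 SD over the compound average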;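 further: 0% = DMSO untreated cells without growth and 100% = 10 µM 1-NA-PP1 full growth; higher means more yeast growth rescued from 5-FOA killing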); settings: S. cerevisiae cbk1-as DSE1-URA3 strain, 5-FOA growth OD615, 2 d; at 50 µM; stronger effect = higher value
[16] = H69AR cells + 2 uM doxorubicin, measured here: viability with 2 uM doxorubicin, stronger effect = lower value
[17] = H69AR cells, compound alone cytotoxicity

O=C(c1ccc(Br)cc1)N1CCN(S(=O)(=O)c2ccccc2)CC1
113%: viability [1]
92.6%: viability [6, 17]
inactive: Her2 level [2] 120% | viability [3] 113% | viability [4] 103% | viability [5] 92.6% | differential viability (reversal) ([6]; H69AR cells + 2 uM doxorubicin) -2.33% | inhibition [7] 3.33% | inhibition [8] 2.33% | growth inhibition [9] 4.02% | growth inhibition [10] 11.1% | viability increase [11] -1.15% | viability [12] 84.7% | viability [13] 90.4% | inhibition [14] 1.71% | RAM network inhibition [15] 1.8%
94.9%: viability [6, 16]

Cc1nc2sc(C(c3cccs3)N3CCC(C(N)=O)CC3)c(O)n2n1 (stereo not given)
inactive: Her2 level [2] 128% | viability [3] 92.5% | viability [4] 100% | viability [5] 91.8% | differential viability (reversal) ([6]; H69AR cells + 2 uM doxorubicin) -4.42% | inhibition [7] -3.73% | inhibition [8] -1% | growth inhibition [9] -0.435% | growth inhibition [10] 3.77% | viability increase [11] -0.3% | viability [12] 101% | viability [13] 94.2% | inhibition [14] 0.69% | RAM network inhibition [15] 4.12%
92.5%: viability [1]
91.8%: viability [6, 17]
96.2%: viability [6, 16]

CCOc1ccc(-c2nnc(SCC(=O)N3CCN(c4ccccc4)CC3)o2)cc1
inactive: Her2 level [2] 96% | viability [3] 103% | viability [4] 99.5% | viability [5] 86.5% | differential viability (reversal) ([6]; H69AR cells + 2 uM doxorubicin) -2.04% | inhibition [7] -3.73% | inhibition [8] -3.28% | growth inhibition [9] -3.14% | growth inhibition [10] 2.85% | viability increase [11] -0.66% | viability [12] 102% | viability [13] 97.3% | inhibition [14] 2.71% | RAM network inhibition [15] 3.72%
103%: viability [1]
88.5%: viability [6, 16]
86.5%: viability [6, 17]

C=CCNC(=O)CSc1nc2sc(C)c(C)c2c(=O)[nH]1
85.7%: viability [6, 16]
96.5%: viability [1]
78.2%: viability [6, 17]
inactive: Her2 level [2] 95.5% | viability [3] 96.5% | viability [4] 90.1% | viability [5] 78.2% | differential viability (reversal) ([6]; H69AR cells + 2 uM doxorubicin) -7.53% | inhibition [7] -3.33% | inhibition [8] 1% | growth inhibition [9] -10.2% | growth inhibition [10] -4.47% | viability increase [11] -1.02% | viability [12] 110% | viability [13] 97.1% | inhibition [14] 3.06% | RAM network inhibition [15] 5.1%

CCOC(=O)c1ccc(N2Cc3cc(C)c(C)cc3C2)cc1O
inactive: Her2 level [2] 95.5% | viability [3] 95.5% | viability [4] 108% | viability [5] 97.3% | differential viability (reversal) ([6]; H69AR cells + 2 uM doxorubicin) 4.4% | inhibition [7] 4.27% | inhibition [8] 10.3% | growth inhibition [9] -10.9% | growth inhibition [10] -7.42% | viability increase [11] 2.66% | viability [12] 107% | viability [13] 93.8% | inhibition [14] 0.285% | RAM network inhibition [15] 1.88%
92.9%: viability [6, 16]
97.3%: viability [6, 17]
95.5%: viability [1]

CCC(C)(C(=O)NC1CCCC1)N(Cc1cccs1)C(C)=O (stereo not given)
120%: viability [1]
96.9%: viability [6, 17]
90.2%: viability [6, 16]
inactive: Her2 level [2] 83.5% | viability [3] 120% | viability [4] 102% | viability [5] 96.9% | differential viability (reversal) ([6]; H69AR cells + 2 uM doxorubicin) 6.71% | inhibition [7] -9.04% | inhibition [8] 5.08% | growth inhibition [9] -17.6% | growth inhibition [10] -23.3% | viability increase [11] -0.17% | viability [12] 108% | viability [13] 96.3% | inhibition [14] 0.55% | RAM network inhibition [15] 4.23%

CN(C)S(=O)(=O)c1ccc2c(c1)c(=O)c(C(=O)NCCCN1CCCCCC1)cn2C
inactive: Her2 level [2] 105% | viability [3] 110% | viability [4] 90.7% | viability [5] 102% | differential viability (reversal) ([6]; H69AR cells + 2 uM doxorubicin) -4.19% | inhibition [7] -1.03% | inhibition [8] -7.83% | growth inhibition [9] 9.68% | growth inhibition [10] 8.09% | viability increase [11] -1.28% | viability [12] 103% | viability [13] 99.5% | inhibition [14] 0.785% | RAM network inhibition [15] 0.76%
110%: viability [1]
106%: viability [6, 16]
102%: viability [6, 17]

CN1CCN(Cc2nc3c(c(=O)[nH]c(=O)n3C)n2CCc2ccccc2)CC1
inactive: Her2 level [2] 96% | viability [3] 82% | viability [4] 91.2% | viability [5] 93% | differential viability (reversal) ([6]; H69AR cells + 2 uM doxorubicin) -4.29% | inhibition [7] -6% | inhibition [8] -5% | growth inhibition [9] -4.41% | growth inhibition [10] 1.98% | viability increase [11] -4.22% | viability [12] 92% | viability [13] 93.5% | inhibition [14] 0.565% | RAM network inhibition [15] 1.56%
82%: viability [1]
93%: viability [6, 17]
97.2%: viability [6, 16]

C=C(C)Cn1c(-c2ccccc2)nc2ccccc21
inactive: Her2 level [2] 102% | viability [3] 80% | viability [4] 117% | viability [5] 96.1% | differential viability (reversal) ([6]; H69AR cells + 2 uM doxorubicin) 0.815% | inhibition [7] -2.8% | inhibition [8] -1.45% | growth inhibition [9] -10.1% | growth inhibition [10] -9.65% | viability increase [11] -1.92% | viability [12] 80.2% | viability [13] 87.8% | inhibition [14] 1% | RAM network inhibition [15] 5.93%
96.1%: viability [6, 17]
95.3%: viability [6, 16]
80%: viability [1]

CCCc1cc(C(=O)Nc2sc(C)c(C)c2C(=O)OCC)no1
92.6%: viability [6, 17]
86%: viability [1]
inactive: Her2 level [2] 79% | viability [3] 86% | viability [4] 85.8% | viability [5] 92.6% | differential viability (reversal) ([6]; H69AR cells + 2 uM doxorubicin) 0.625% | inhibition [7] -1.79% | inhibition [8] 1.17% | growth inhibition [9] -10.7% | growth inhibition [10] 2.83% | viability increase [11] 2.07% | viability [12] 102% | viability [13] 97.9% | inhibition [14] 3.55% | RAM network inhibition [15] 7.13%
92%: viability [6, 16]

Source: PubChem BioAssay
